HCMV inh – human cytomegalovirus inhibition | HFF cells, HCMV-luciferase reporter, 72 h; hits give low values | activity change, negative = inhibition, % at 57.5 µM | actives 4.5% (n = 410,000) | AID 1259415; in the data active = activity change below about -60%; inconclusive = no clear call, values can overlap the other calls; inactive = above about -39%
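Two-dose cell screen: HFF monolayers treated with compounds and infected with luciferase-expressing HCMV at 1 PFU/cell, 72 h at 37C, then lysed for luciferase measurement.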
Shiga inhibitor – inhibitors of Shiga toxin in Vero cells; actives 9.2% (n = 290,000); inhibition, % at 38.7 µM; Vero cells, Shiga toxin protein synthesis inhibition reporter; in the data active = inhibition mostly above about 28%, no sharp cut-off; inactive = mostly below about 43%
CHX counter – affects cycloheximide protein synthesis inhibition readout, counter-screen; cell reporter, cycloheximide protein synthesis inhibition counterscreen; max response, %; actives 12% (n = 300,000); AID 2314; in the data active = max response mostly above about 13%, no sharp cut-off; inactive = mostly below about 14%; note: read at 38.3 µM for the half of the compounds with a filed dose
Pf growth 48h – P. falciparum growth inhibition at 48 hours (one generation); Potency, µM (top dose mostly 28.7 µM), most hits filed as inhibitors; AID 504832; P. falciparum luciferase growth in erythrocytes, 48 h; actives 5.9% (n = 310,000)
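Compounds are pin-transferred into medium, infected erythrocytes (2% hematocrit, 0.1% parasitemia final) are added, and plates sit one parasite generation at 37 C in 5% CO2. Detection reagent is then added and luminescence measured.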
HCV inhibitor – blocks hepatitis C virus. actives 3.4% (n = 340,000). Huh7.5.1 HCVcc-Cre infection, luciferase reporter, 44 h. Potency, µM (series often up to 41.8 µM), hits mostly inhibitors
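Compounds are dispensed onto cells plated 4 h earlier at 1,000 per well, with HCVcc-Cre virus (about 0.5 moi) added next. Following 44 h of culture, luminescent signal is measured for 15 sec after 15 min with substrate at room temperature.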
Pf growth 96h – inhibits malaria parasite growth, 96 h; P. falciparum luciferase reporter growth, 96 h; Potency, µM (doses to about 28.7 µM), usual class: inhibitors; actives 6.9% (n = 320,000); AID 504834
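96 h incubation, 37 C, 5% CO2, of luciferase-reporter P. falciparum-infected RBCs (2% hematocrit, 0.05% parasitemia final) with test compounds; endpoint luminescence.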
A number is an active result. Only some compounds are listed: those with a hit (about 21% of all), similar ones and a draw of the others. Unless noted, calls come from the whole dose curve; as a rule, active = well fitted inhibition curve with a large enough effect; inconclusive = small, poorly fitted or top-dose-only effect, or another doubt; inactive = no such curve, though single readings can be large or run the other way.

What do the screens show for `O=C(Nc1cccc(NC(=O)C2CCCO2)c1)c1ccco1` (centres undefined)?
HCMV inh: inactive; Shiga inhibitor: inactive; CHX counter: inactive; Pf growth 48h: inactive; HCV inhibitor: inactive; Pf growth 96h: inactive

What do the screens show for `O=C(C1CCCN(Cc2cc(Br)ccc2O)C1)N1CCCCC1` (centres undefined)?
HCMV inh: inconclusive; Shiga inhibitor: inactive; CHX counter: inactive; Pf growth 48h: 8.3µM; HCV inhibitor: inactive; Pf growth 96h: inconclusive

Results for CCN(CC)CCNC(=O)c1nn(-c2ccc(OC)c(Cl)c2)c(=O)c2c1c1ccccc1n2C ?
HCMV inh: inactive

Results for O=C(Nc1sc2c(c1-c1nc3ccccc3[nH]1)CCCC2)C1CCCC1 ?
HCMV inh: inactive; Shiga inhibitor: inactive; CHX counter: 21.3; Pf growth 48h: 11.7µM; HCV inhibitor: inconclusive; Pf growth 96h: 13.1µM

How did O=c1[nH]c(Cc2ccc(F)cc2)nc2scc(-c3ccc(F)cc3)c12 do in these assays?
HCMV inh: inconclusive; Shiga inhibitor: inactive; CHX counter: 17; Pf growth 48h: inactive; HCV inhibitor: inactive; Pf growth 96h: inconclusive

How did CCOCCCn1c(=NC(=O)c2cccs2)c(C#N)cc2c(=O)n3ccccc3nc21 do in these assays?
HCMV inh: inactive; Shiga inhibitor: inactive; CHX counter: inactive; Pf growth 48h: 4.65µM; HCV inhibitor: inconclusive; Pf growth 96h: 10.4µM

Results for Cc1ccccc1CN1C(=O)C(C)S/C1=N/N=C/c1ccco1 (centres undefined) ?
HCMV inh: inactive; Shiga inhibitor: inactive; CHX counter: inactive; Pf growth 48h: inconclusive; HCV inhibitor: inactive; Pf growth 96h: inactive

Results for CC(N=C1CC(C)(C)CC(=O)/C1=C(/O)CCCN1C(=O)c2ccccc2C1=O)C(=O)O (centres undefined) ?
HCMV inh: inactive; Shiga inhibitor: inactive; CHX counter: inactive; Pf growth 48h: inactive; HCV inhibitor: inactive; Pf growth 96h: inactive

What do the screens show for `CC(C)CCOc1ccc(/C=N/N2C(=O)CSC2=S)cc1`?
HCMV inh: inactive; Shiga inhibitor: inactive; CHX counter: inactive; Pf growth 48h: inactive; HCV inhibitor: inactive; Pf growth 96h: inactive

How did CCc1[nH]nc(C(=O)NC2CCCc3c2cnn3-c2cc(C)cc(C)c2)c1C (centres undefined) do in these assays?
HCMV inh: inconclusive; Shiga inhibitor: 54.6; CHX counter: 27.1; Pf growth 48h: inactive; HCV inhibitor: inactive; Pf growth 96h: inconclusive

What do the screens show for `CCOc1ccc(-n2c(Cc3ccccc3)nnc2SCc2nc(-c3cccs3)no2)cc1`?
HCMV inh: inactive

Results for CCn1c(SC)nc2c(c1=O)SC(C)C2 (centres undefined) ?
HCMV inh: inactive; Shiga inhibitor: inactive; CHX counter: inactive; Pf growth 48h: inconclusive; HCV inhibitor: inactive; Pf growth 96h: 2.3µM

What do the screens show for `Cc1cccc(NC(=O)CNC(=O)[C@H]2O[C@@H](n3cnc4c(N)ncnc43)[C@H](O)[C@@H]2O)c1C`?
HCMV inh: inactive

How did COC(=O)c1ccc(COc2ccc(-c3nn[nH]n3)cc2)cc1 do in these assays?
HCMV inh: -107; Shiga inhibitor: inactive; CHX counter: inactive; Pf growth 48h: inactive; HCV inhibitor: inactive; Pf growth 96h: inactive

Results for CCCCCCCCOc1ccccc1C(=O)Nc1ccc(C(=O)OCC[N+](C)(CC)CC)cc1 ?
Pf growth 48h: 15µM; Pf growth 96h: 1.3µM

Results for CCn1c(C)nc2cc(C(=O)OC(C(F)(F)C(F)F)C(F)(F)C(F)F)ccc21 ?
HCMV inh: inactive; Shiga inhibitor: 70.3; CHX counter: 45.5; Pf growth 48h: inactive; HCV inhibitor: inconclusive; Pf growth 96h: inactive

What do the screens show for `Cc1ccc(-n2c(C)c([N+](=O)[O-])c3ccc(O)c(CN(C)C)c32)cc1`?
HCMV inh: -93; Shiga inhibitor: inactive; CHX counter: inactive; Pf growth 48h: 13µM; HCV inhibitor: inconclusive

Results for CN(C)c1ccc(NC(=O)CCN2CCN(c3ccccn3)CC2)cc1 ?
HCMV inh: inactive; Shiga inhibitor: inactive; CHX counter: inactive; Pf growth 48h: inactive; HCV inhibitor: inactive; Pf growth 96h: inactive

What do the screens show for `CCOC(=O)N1CCC(NC(=O)c2cnc3n(c2=O)CCS3)CC1`?
HCMV inh: -60.7; Shiga inhibitor: inactive; CHX counter: inactive; Pf growth 48h: inactive; HCV inhibitor: inactive; Pf growth 96h: inactive

What do the screens show for `COc1cc(CNc2cccc(C(=O)O)c2)cc(Br)c1OCC(=O)NC(C)(C)C`?
HCMV inh: inactive; Shiga inhibitor: inactive; CHX counter: inactive; Pf growth 48h: inactive; HCV inhibitor: inactive; Pf growth 96h: 11.7µM

Results for C/C(=N\NC(=O)COc1ccccc1-c1ccccc1)c1cccnc1 ?
HCMV inh: inactive; Shiga inhibitor: inactive; CHX counter: inactive; Pf growth 48h: inconclusive; HCV inhibitor: inconclusive; Pf growth 96h: inactive

Results for COc1ccc(S(=O)(=O)N2CCN(CC(=O)Nc3ccc(F)c(F)c3)CC2)cc1 ?
HCMV inh: inactive; Shiga inhibitor: inactive; CHX counter: inactive; Pf growth 48h: inactive; HCV inhibitor: inactive; Pf growth 96h: inconclusive

Results for CCCNC(=O)C(Cc1ccccc1C)NC(=O)c1ccc(C(F)(F)F)cc1 (centres undefined) ?
HCMV inh: inactive; Pf growth 48h: inactive; HCV inhibitor: inactive; Pf growth 96h: inactive

Results for COC1OC(COCc2ccccc2)C2OC(C)(C)OC2C1O (centres undefined) ?
HCMV inh: inactive

Results for CC(C)Oc1ccc(/C(O)=C2/C(=O)C(=O)N(CCCn3ccnc3)C2c2cccnc2)cc1 (centres undefined) ?
HCMV inh: inactive; Shiga inhibitor: inactive; CHX counter: inactive; Pf growth 48h: inactive; HCV inhibitor: inactive; Pf growth 96h: inactive

Results for O=C(c1ccc(C(F)(F)F)cc1)N1CCC(=O)N(C(COCc2ccc(C(F)(F)F)cc2)Cc2ccccc2)CC1 (centres undefined) ?
HCMV inh: inactive; Shiga inhibitor: inactive; CHX counter: inactive; Pf growth 48h: inconclusive; HCV inhibitor: inactive; Pf growth 96h: 9.3µM

Results for CSc1nc2ccc(NC(=O)COc3ccccc3F)cc2s1 ?
HCMV inh: inactive; HCV inhibitor: inactive

Results for Cc1cccc(C(=O)NCC(=O)NC(C)c2ccc(-n3ccnc3)cc2)c1 (centres undefined) ?
HCMV inh: inactive; Pf growth 48h: inactive; HCV inhibitor: inactive; Pf growth 96h: inactive

How did Cc1cc(CNC(=O)Nc2ccc3c(c2)OCO3)nn1C do in these assays?
HCMV inh: inactive; Shiga inhibitor: 61; CHX counter: 27; Pf growth 48h: inactive; HCV inhibitor: inactive

Results for CCOc1ccc(/C=C2\SC(=O)N(CCNC(=O)C3COc4ccccc4O3)C2=O)cc1OC (centres undefined) ?
HCMV inh: inactive; Shiga inhibitor: inactive; CHX counter: 19.3; Pf growth 48h: inconclusive; HCV inhibitor: inactive; Pf growth 96h: inactive

Results for Nc1c(C(=O)c2cccs2)oc2ccccc12 ?
HCMV inh: inactive; Shiga inhibitor: 99; CHX counter: 26; Pf growth 48h: inactive; HCV inhibitor: inconclusive; Pf growth 96h: inactive

Results for O=C(c1ccc2c(=O)n3c(nc2c1)CCCCC3)N1CCN(c2ccccc2)CC1 ?
HCMV inh: inactive; Shiga inhibitor: inactive; CHX counter: inactive; Pf growth 48h: inactive; HCV inhibitor: inactive; Pf growth 96h: inactive
